Source: PubChem BioAssay (EPA / NIEHS)
Records with an inconclusive call do not appear. A structure can be active in one record and inactive in another. The source made the active and inactive calls. How the source made its calls, unless noted: active means hit-call score of the fitted dose curve at least 0.9, where 1 is the maximum; inconclusive means response in the unintended direction; inactive means score below 0.9.

Assays:
TIMP1, TIMP1 (gene 7076) = test: LTEA_HepaRG_TIMP1: Life Technologies and Expression Analysis (LTEA) Assay for TIMP1 using HepaRG (AID 2283534; active means hit-call score of the fitted dose curve at least 0.9, where 1 is the maximum; inactive means score below 0.9); settings: mRNA level, 48 h; actives raise or lower the signal
How it was run: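 Readout is TIMP1 mRNA level measured by qRT-PCR and normalized to three housekeeping genes. Human HepaRG cells were treated for 48 h in duplicate at eight concentrations up to 100 uM (0.5% DMSO); gain or loss fitted against DMSO.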

[1] = read-out: Tumor necrosis factor receptor 1 (TNFRSF1A), TNFRSF1A (gene 7132); test: LTEA_HepaRG_TNFRSF1A: Life Technologies and Expression Analysis (LTEA) Assay for Tumor necrosis factor receptor 1 (TNFRSF1A) using HepaRG (AID 2283535; active means hit-call score of the fitted dose curve at least 0.9, where 1 is the maximum; inactive means score below 0.9); settings: mRNA level, 48 h; actives raise or lower the signal
How it was run: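 Read-out is TNFRSF1A transcript level by TaqMan qRT-PCR, normalized to three housekeeping genes, scored as gain or loss of signal versus 0.5% DMSO. Human HepaRG cells received test chemicals for 48 h at up to 100 uM (half-log series).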

[2] = read-out: Thyroid Hormone Responsive (THRSP), THRSP (gene 7069); test: LTEA_HepaRG_THRSP: Life Technologies and Expression Analysis (LTEA) Assay for Thyroid Hormone Responsive (THRSP) using HepaRG (AID 2283536; active means hit-call score of the fitted dose curve at least 0.9, where 1 is the maximum; inactive means score below 0.9); settings: mRNA level, 48 h; actives raise or lower the signal
How it was run: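 qRT-PCR read-out (Fluidigm TaqMan), housekeeping-normalized (ACTB/GAPDH/POLR2A). HepaRG, 48 h chemical exposure, 8-pt half-log series from 100 uM in 0.5% DMSO, duplicates. Bidirectional curve fit vs 0.5% DMSO baseline.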

[3] = read-out: Cellular tumor antigen p53 (Homo sapiens) (UniProt P04637); test: LTEA_HepaRG_TP53: Life Technologies and Expression Analysis (LTEA) Assay for Tumor Protein P53 (TP53) using HepaRG (AID 2283537; active means hit-call score of the fitted dose curve at least 0.9, where 1 is the maximum; inactive means score below 0.9); settings: mRNA level, 48 h; actives raise or lower the signal
How it was run: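 Differentiated HepaRG cells in serum-free induction medium exposed 48 h in duplicate to 8 half-log concentrations, top 100 uM, 0.5% DMSO. TP53 mRNA by TaqMan qRT-PCR (Fluidigm), normalized to ACTB, GAPDH, POLR2A; fitted bidirectionally versus DMSO.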

[4] = read-out: UDP glucuronosyltransferase (UGT1A1), UGT1A1 (gene 54658); test: LTEA_HepaRG_UGT1A1: Life Technologies and Expression Analysis (LTEA) Assay for UDP glucuronosyltransferase (UGT1A1) using HepaRG (AID 2283538; active means hit-call score of the fitted dose curve at least 0.9, where 1 is the maximum; inactive means score below 0.9); settings: mRNA level, 48 h; actives raise or lower the signal
How it was run: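 mRNA induction or loss of UGT1A1, by TaqMan qRT-PCR, in duplicate HepaRG wells after 48 h exposure to half-log dilutions topping at 100 uM; DMSO (0.5%) served as baseline.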

[5] = read-out: UDP glucuronosyltransferase (UGT1A6), UGT1A6 (gene 54578); test: LTEA_HepaRG_UGT1A6: Life Technologies and Expression Analysis (LTEA) Assay for UDP glucuronosyltransferase (UGT1A6) using HepaRG (AID 2283539; active means hit-call score of the fitted dose curve at least 0.9, where 1 is the maximum; inactive means score below 0.9); settings: mRNA level, 48 h; actives raise or lower the signal
How it was run: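 HepaRG, 48 h post-plating switch to serum-free induction medium; chemical 48 h, 100 uM top, half-log x8, duplicate, 0.5% DMSO. Phenobarbital 1mM induction control. UGT1A6 mRNA by TaqMan qRT-PCR; gain/loss fit vs DMSO.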

[6] = read-out: X-box binding protein 1 (XBP1), XBP1 (gene 7494); test: LTEA_HepaRG_XBP1: Life Technologies and Expression Analysis (LTEA) Assay for X-box binding protein 1 (XBP1) using HepaRG (AID 2283540; active means hit-call score of the fitted dose curve at least 0.9, where 1 is the maximum; inactive means score below 0.9); settings: mRNA level, 48 h; actives raise or lower the signal
How it was run: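 Transcript levels of XBP1, measured by qRT-PCR and normalised to three housekeeping genes, were fitted bidirectionally relative to 0.5% DMSO controls. Human HepaRG cells received eight-point half-log dilutions from 100 uM for 48 h.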

[7] = LTEA_HepaRG_LDH_cytotoxicity: Cytotoxicity Assessment in the Life Technologies and Expression Analysis (LTEA) Assay (AID 2283563)
How it was run: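 Cells were thawed and plated for 48 h. Medium was then replaced with serum-free induction medium. Chemicals (8 half-log points, maximum 100 uM, 0.5% DMSO) were added in duplicate for 48 h, after which spent medium was assayed for LDH.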

[8] = TOX21_p53_BLA_p5_viability: Viability Assessment in the Tox21 HCT-116 p53 Agonism Beta-lactamase Assay, Phase 5 (AID 2283600)
How it was run: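 Workflow: seed 4000 cells per well, wait 5 h, add compounds (DMSO, 217-fold dilution), incubate 16 h, load CCF4-AM 2 h, add CellTiter-Glo, read luminescence after 30 min.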

[9] = molecular target: Cellular tumor antigen p53 (Homo sapiens) (UniProt P04637); test: TOX21_p53_BLA_p4_ratio: Tox21 HCT-116 p53 Agonism Beta-lactamase Assay, Ratio, Phase 4 (AID 2283601)
How it was run: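 HCT-116 p53 beta-lactamase reporter cells (4000/well) preincubated 5 h, then compound (217-fold dilution of DMSO stock) for 16 h at 37C. CCF4-AM substrate added 2 h at room temperature; 460/530 nm emission ratio fitted upward versus DMSO.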

[10] = Tanguay_ZF_120hpf_MORT_legacy: (Legacy) Oregon State University Tanguay Lab 120 Hour Post-fertilization zebrafish Assay for Mortality (AID 2283633)
How it was run: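 5D WT zebrafish, chorion removed 4 hpf; 1 embryo/well from 6 hpf; static exposure to 120 hpf, 28C, dark, sealed. Final DMSO 0.64%. Readout: binary mortality, brightfield, 24 + 120 hpf; DMSO as negative control.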

[11] = Tanguay_ZF_120hpf_YSE_legacy: (Legacy) Oregon State University Tanguay Lab 120 Hour Post-fertilization zebrafish Assay for Yolk Sac Edema (AID 2283634);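 on AC50: actives raise the incidence of yolk sac edema above the DMSO baseline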
How it was run: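 Dechorionate (pronase, 4 hpf) → place one 6 hpf embryo per well → static compound exposure, sealed and foil-covered, 28C, to 120 hpf → record yolk sac edema as present or absent. Final DMSO 0.64%.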

[12] = Tanguay_ZF_120hpf_AXIS_legacy: (Legacy) Oregon State University Tanguay Lab 120 Hour Post-fertilization zebrafish Assay for Body Axis Malformation (AID 2283635);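 on AC50: potency for an increased fraction of larvae scored with body axis malformation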
How it was run: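 Chorion is removed with pronase at 4 hpf, then single 6 hpf embryos are dosed (final DMSO 0.64%) and held statically at 28C in sealed, foil-covered plates. At 120 hpf body axis malformation is recorded as present or absent.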

[13] = Tanguay_ZF_120hpf_EYE_legacy: (Legacy) Oregon State University Tanguay Lab 120 Hour Post-fertilization zebrafish Assay for Eye Malformation (AID 2283636);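 further: binary presence or absence of eye malformation scored by brightfield in 120 hpf larvae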
How it was run: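 5D wild-type embryos, pronase-dechorionated at 4 hpf; static exposure 6–120 hpf, 28C, dark; DMSO 0.64% final; 5uM trimethyltin chloride positive control. Binary eye-defect scoring at 120 hpf; dead embryos not scored.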

[14] = TOX21_p53_BLA_p2_viability: Viability Assessment in the Tox21 HCT-116 p53 Agonism Beta-lactamase Assay, Phase 2 (AID 2283591);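 further: compound exposure lasted 16 h at 37 °C; actives lower the ATP signal meaning cytotoxicity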
How it was run: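 HCT116 p53-bla cells, 4000/well, dosed after 5 h plating (217-fold dilution of DMSO stocks) and incubated 16 h at 37C. Viability taken as cellular ATP by CellTiter-Glo luminescence after 30 min RT; signal loss marks cytotoxicity.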

[15] = molecular target: Cellular tumor antigen p53 (Homo sapiens) (UniProt P04637); test: TOX21_p53_BLA_p2_ratio: Tox21 HCT-116 p53 Agonism Beta-lactamase Assay, Ratio, Phase 2 (AID 2283592)
How it was run: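 Plated HCT116 p53-bla cells (4000/well) received compound after 5 h, then 16 h at 37C/5% CO2. CCF4-AM added, 2 h RT. Ratio of 460 to 530 nm emission taken as the p53 reporter signal.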

[16] = TOX21_p53_BLA_p3_viability: Viability Assessment in the Tox21 HCT-116 p53 Agonism Beta-lactamase Assay, Phase 3 (AID 2283593);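 further: cells exposed to compound for 16 h before reading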
How it was run: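 HCT116 cells, 4000/well, dosed 5 h after plating by pin transfer (217-fold dilution from DMSO stock) and incubated 16 h at 37C, 5% CO2. Viability read as ATP luminescence with CellTiter-Glo after 30 min at room temperature.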

[17] = molecular target: Cellular tumor antigen p53 (Homo sapiens) (UniProt P04637); test: TOX21_p53_BLA_p3_ratio: Tox21 HCT-116 p53 Agonism Beta-lactamase Assay, Ratio, Phase 3 (AID 2283596)
How it was run: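 Cells were seeded at 4000/well, rested 5 h at 37C, then dosed with DMSO compound solutions (217-fold dilution) for 16 h. CCF4-AM substrate was loaded for 2 h at room temperature, and the 460/530 nm emission ratio was fitted for gain of signal versus DMSO.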

[18] = TOX21_p53_BLA_p4_viability: Viability Assessment in the Tox21 HCT-116 p53 Agonism Beta-lactamase Assay, Phase 4 (AID 2283597);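 further: hits lower the luminescence signal meaning cytotoxicity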
How it was run: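 Readout: ATP luminescence (CellTiter-Glo), measured 30 min after reagent addition at RT. The reagent followed a 2 h CCF4-AM incubation, and the cells had been exposed to compound for 16 h at 37C.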

[19] = molecular target: Cellular tumor antigen p53 (Homo sapiens) (UniProt P04637); test: TOX21_p53_BLA_p5_ratio: Tox21 HCT-116 p53 Agonism Beta-lactamase Assay, Ratio, Phase 5 (AID 2283599)
How it was run: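 HCT-116 p53-bla cells (4000/well) plated 5 h, dosed with compound (217-fold DMSO dilution) for 16 h at 37 C; CCF4-AM substrate 2 h at room temperature. Activity is the 460/530 nm emission ratio (405 nm excitation), fitted in gain-of-signal direction versus DMSO.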

Measured: AC50

Cellular tumor antigen p53 (Homo sapiens), sequence (P04637 whole entry, looked up): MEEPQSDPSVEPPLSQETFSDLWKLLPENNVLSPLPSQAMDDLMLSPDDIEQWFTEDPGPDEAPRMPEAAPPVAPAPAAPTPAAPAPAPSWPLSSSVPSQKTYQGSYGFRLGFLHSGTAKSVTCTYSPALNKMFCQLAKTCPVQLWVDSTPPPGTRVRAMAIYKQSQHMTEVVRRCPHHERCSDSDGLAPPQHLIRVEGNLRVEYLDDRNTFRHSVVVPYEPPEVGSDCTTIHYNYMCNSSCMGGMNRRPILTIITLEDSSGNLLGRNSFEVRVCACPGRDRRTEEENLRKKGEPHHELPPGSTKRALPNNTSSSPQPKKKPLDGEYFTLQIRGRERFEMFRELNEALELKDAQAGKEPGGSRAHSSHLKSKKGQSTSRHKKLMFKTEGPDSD

CNC(=O)ON=C(C)SC
active: [12] 10.1 µM
not listed: [14] | [15] | [16] | [17] | [18] | [19]
inactive: all other assays above

S=C1NCCN1
not listed: [10]
inactive: all other assays above

CCC(=O)Nc1ccc(Cl)c(Cl)c1
active: [15] 88 µM | [17] 72.7 µM
inactive: TIMP1, TIMP1 (gene 7076) | [1] | [2] | [3] | [5] | [6] | [7] | [14] | [15] | [16] | [17] | [18] | [19] | [8] | [9] | [10] | [11] | [12] | [13]

CCOP(=S)(OCC)SCCSCC
not listed: [7] | [16]
inactive: all other assays above

CON=C(C(=O)OC)c1ccccc1CON=C(C)c1cccc(C(F)(F)F)c1
active: [2] 50 µM | [15] 1.25 µM | [17] 3.12 µM | [19] 2.24 µM | [9] 1.65 µM | [11] 7.29 µM | [13] 5.22 µM
not listed: [4]
inactive: all other assays above

CCOP(=S)(OCC)Oc1ccc([N+](=O)[O-])cc1
active: [15] 89.3 µM
inactive: TIMP1, TIMP1 (gene 7076) | [1] | [2] | [3] | [5] | [6] | [7] | [14] | [15] | [16] | [17] | [19] | [10] | [11] | [12] | [13]

C[N+]1(C)CCCCC1
not listed: [8] | [14] | [16] | [18]
inactive: all other assays above
